Measured values as given in the supplement of paper PMC6555819.

Experiments:
Experiment in all cases: PBM binding z-score (relative to random genomic background probes); higher = stronger binding; sequences stand for … in GC…GCGATTGACAGCGTAGAATGAAGG
[1] = test system: FXR:RXRa (NR concentration 270 nM, RXRa partner concentration 90 nM)
Method in brief: (§1)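 Binding buffer was PBS pH 7.4 with 2% milk, 0.02% Triton X-100, 1 mM DTT, 0.2 mg/mL BSA and 0.4 mg/ml salmon testes DNA. In it, ligand-free nuclear receptor dimers were incubated 1 h on custom Agilent 4×180K protein-binding microarrays carrying double-stranded probes. Antibodies against each partner (one per run) detected binding, and z-scores were calculated against random background probes after regression normalization of scanned fluorescence.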

[2] = test system: LXRa:RXRa (NR concentration 270 nM, RXRa partner concentration 90 nM)
Method in brief: as §1

[3] = test system: LXRa homodimer (NR concentration 270 nM)
Method in brief: as §1

[4] = test system: LXRb:RXRa (NR concentration 270 nM, RXRa partner concentration 90 nM)
Method in brief: as §1

[5] = test system: LXRb homodimer (NR concentration 270 nM)
Method in brief: as §1

[6] = test system: PPARa:RXRa (NR concentration 270 nM, RXRa partner concentration 90 nM)
Method in brief: as §1

[7] = test system: PPARg:RXRa (NR concentration 180 nM, RXRa partner concentration 90 nM)
Method in brief: as §1

[8] = test system: PPARg:RXRa 270nM:90nM, anti-RXR (NR concentration 270 nM, RXRa partner concentration 90 nM)
Method in brief: as §1

[9] = test system: PPARg:RXRa 30nM:10nM, anti-RXR (NR concentration 30 nM, RXRa partner concentration 10 nM)
Method in brief: as §1

[10] = test system: PPARg:RXRa 90nM:30nM, anti-RXR (NR concentration 90 nM, RXRa partner concentration 30 nM)
Method in brief: as §1

| Sequence | PBM binding z-score [1] | PBM binding z-score [2] | PBM binding z-score [3] | PBM binding z-score [4] | PBM binding z-score [5] | PBM binding z-score [6] | PBM binding z-score [7] | PBM binding z-score [8] | PBM binding z-score [9] | PBM binding z-score [10] |
| --- | --- | --- | --- | --- | --- | --- | --- | --- | --- | --- |
| CCTATTAGTTGACCATAAGGGCAACCGGAGCTCG | 0.775 | 0.432 | 0.625 | 0.404 | 0.814 | 0.657 | 0.421 | 0.473 | -0.154 | 0.171 |
| AATACAGGGTCATCGTAGGCCAGCGTACGCACAG | 7.47 | 6.19 | 2.61 | 4.66 | 1.23 | 6.28 | 6.7 | 5.95 | 2.73 | 4.61 |
| CAAACTCGGTCAAAGGTCAAAGTCGAGCCAACCA | 7.73 | 6.98 | 6.36 | 6.72 | 3.13 | 7.67 | 12.9 | 10.9 | 11.8 | 12.5 |
| ACAGACAGGTGATGAAGGTAACTCCGGCTATCAT | 0.229 | 0.181 | -0.0879 | -0.149 | -0.444 | 0.23 | 0.658 | -0.261 | -0.0835 | -0.0688 |
| AGTCAAAGTACATCTAGGTAACGTAAGATATGCT | -0.254 | -0.258 | -0.145 | -0.0982 | -0.223 | 0.359 | 1.35 | 0.631 | 0.46 | 0.326 |
| TCTATTAGTTGAGGGGCAACCGACGAGTCCGTTT | 0.999 | 0.876 | 0.028 | 1.41 | 0.923 | 1.18 | 0.143 | 1.75 | 3.58 | 2.71 |
| ATCGAAAGGTCGAAGGTAAGTATACCCACCCGAA | 3.95 | 3.26 | 0.165 | 2.83 | 0.858 | 4.25 | 3.8 | 3.88 | 1.59 | 2.86 |
| TGTCAAAGTTCAAAGGTAACGGAAGTATCCACAC | 7.08 | 6.74 | 4.4 | 4.82 | 1.8 | 6.04 | 8.79 | 7.85 | 5.15 | 7.21 |
| CCTATTAGTTGACTATAAGGGCAACCGAAGCTCG | 0.392 | 0.149 | 0.0612 | 0.294 | 0.219 | 0.121 | 0.445 | 0.0483 | 0.0994 | -0.284 |
| CAAACTAGGTCATGAGGTCAAAGTCCGCTTCCCG | 6.96 | 6.16 | 5.21 | 4.92 | 1.82 | 6.48 | 9.89 | 8.16 | 6.58 | 8.76 |
| CCTGACGGGTCACGAGGTTATAGCACGACGAGCG | 5.64 | 4.17 | 0.355 | 3.29 | -0.286 | 5.34 | 5.73 | 5.6 | 1.87 | 3.91 |
| CCTACTGGGCCACGAAAGGTCTTTGATTCAGTGA | 0.186 | -0.153 | -0.487 | -0.225 | -1.08 | 1.31 | 1.84 | 1.99 | -0.0558 | 0.769 |
| CGAACTAGGTCATCCAGGACAGTGACTACATTGA | 4.72 | 2.67 | 0.428 | 1.91 | -0.136 | 4.84 | 7.74 | 6.43 | 3.94 | 6.21 |
| AGAATGAGGTTGAGATCAGGGAAACAGAATACAT | 0.277 | 0.207 | -0.104 | 0.224 | -0.585 | 0.66 | 0.524 | 0.227 | 0.329 | 0.246 |
| GCTATTAGTTGAAAGGGCAACCGCATGATTCTCG | 0.581 | 0.701 | 0.377 | 0.909 | -0.00487 | 2.31 | 2.89 | 4.29 | 2.56 | 4.39 |
| TCAGATAGGTAAATGCTAGGTGAAAGTCCGATCT | -0.114 | 0.46 | -0.0618 | 0.329 | -0.66 | 0.824 | 0.231 | 2.17 | 3.59 | 2.99 |
| TAGCCTGGGTCATTCAGGGGCCAGTATAGAAAGC | 3.88 | 2.28 | -0.548 | 2.04 | 0.00492 | 3.65 | 2.29 | 2.38 | 0.19 | 1.47 |
| CCTACTGAGCCATCAGGTCATTGATATCAACGTT | 1.58 | 1.47 | 2.08 | 2.26 | 0.649 | 1.79 | 0.302 | 0.843 | 0.137 | 0.472 |
| GCTAGCAGGCCATTTGGGTCATTCAATGACGGGC | 0.317 | 0.0338 | -0.598 | 0.324 | -1.08 | 1.47 | 0.533 | 0.233 | -0.872 | -0.17 |
| TCTCGTAGATCAATAGAGGTTAAGAAAGTGCGCT | 0.399 | 3.34 | 0.504 | 1.71 | -0.598 | 1.62 | -0.218 | 1.6 | 2.83 | 2.12 |
| CAAACTAGGTCACAGATGTCAAAGTCCGTGCGTA | 3.99 | 3.51 | 0.769 | 2.81 | 0.443 | 5.44 | 8.76 | 7.33 | 5.52 | 7.25 |
| GCGACAGGGGCAAAGCAGGTTACCATAAGGTTGG | 0.475 | 1.06 | -0.402 | 0.691 | -0.988 | 1.41 | 0.589 | 0.106 | -0.427 | -0.446 |
| GTACCAAGGTGAAAAGGTCGTTGATGAGTAGGCG | 2.32 | 1.94 | 0.42 | 1.99 | -0.22 | 3.63 | 2.62 | 3.36 | 1.38 | 2.94 |
